Experiments:
Assay in all cases: log2 ratio of Biotin-Ahx-Ub-VS probe labelling (fragment/DMSO); higher = less target engagement (more negative = stronger competition), active = hit call of the paper (q ≤ 0.05, log2 ratio ≤ -1)
Details in all cases: compound concentration: 200 uM; treatment time: 3 h
[1] = target: T1, OTUD6B (UniProt Q8N6M0)
T1 sequence (whole entry): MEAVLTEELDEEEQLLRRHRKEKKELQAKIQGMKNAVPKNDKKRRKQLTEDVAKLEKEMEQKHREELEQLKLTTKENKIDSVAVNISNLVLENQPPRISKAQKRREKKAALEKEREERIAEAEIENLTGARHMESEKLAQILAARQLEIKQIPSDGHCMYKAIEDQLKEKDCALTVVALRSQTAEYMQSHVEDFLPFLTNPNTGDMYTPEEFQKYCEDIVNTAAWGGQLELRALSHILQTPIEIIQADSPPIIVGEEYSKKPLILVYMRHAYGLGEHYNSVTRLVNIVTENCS
Method in brief: (§1)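 Average log2 ratios of fragment over vehicle were obtained by unpaired t-test from global-median-normalised Spectronaut label-free quantities. Proteins with ≥2 unique peptides were included. HEK293T lysate (495 µg per sample) was treated in triplicate with fragment at 200 µM or vehicle for 3 h, then with Biotin-Ahx-Ub-VS at 0.5 µM final for 1 h, and labelled DUBs were NeutrAvidin-enriched and run by diaPASEF LC-MS/MS.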

[2] = target: T2, OTUD7B (UniProt Q6GQQ9)
T2 sequence (whole entry): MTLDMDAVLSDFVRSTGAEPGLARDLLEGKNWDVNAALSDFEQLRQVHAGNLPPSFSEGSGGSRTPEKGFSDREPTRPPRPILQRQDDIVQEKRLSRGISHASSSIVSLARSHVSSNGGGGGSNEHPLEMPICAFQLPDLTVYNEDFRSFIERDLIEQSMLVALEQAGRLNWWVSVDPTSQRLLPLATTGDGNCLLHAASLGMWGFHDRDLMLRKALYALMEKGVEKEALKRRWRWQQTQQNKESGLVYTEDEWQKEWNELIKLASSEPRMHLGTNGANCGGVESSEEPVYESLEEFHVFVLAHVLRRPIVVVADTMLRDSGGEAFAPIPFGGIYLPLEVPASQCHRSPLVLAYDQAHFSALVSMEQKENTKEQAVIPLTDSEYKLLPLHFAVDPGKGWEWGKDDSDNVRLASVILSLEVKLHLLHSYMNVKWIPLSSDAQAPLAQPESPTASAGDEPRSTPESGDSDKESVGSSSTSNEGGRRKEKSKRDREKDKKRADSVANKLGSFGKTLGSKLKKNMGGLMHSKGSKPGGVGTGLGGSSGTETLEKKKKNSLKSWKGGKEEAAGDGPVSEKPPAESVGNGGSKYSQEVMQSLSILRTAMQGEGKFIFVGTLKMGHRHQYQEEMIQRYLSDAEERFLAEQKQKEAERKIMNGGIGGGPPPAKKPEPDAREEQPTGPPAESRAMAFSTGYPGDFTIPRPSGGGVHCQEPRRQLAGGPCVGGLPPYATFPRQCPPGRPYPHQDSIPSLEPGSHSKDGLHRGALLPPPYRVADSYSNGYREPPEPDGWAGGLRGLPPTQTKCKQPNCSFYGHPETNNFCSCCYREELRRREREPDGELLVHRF
Method in brief: as §1

[3] = target: PRPF8 (UniProt Q6P2Q9)
Method in brief: as §1

[4] = target: T3, PSMD7 (UniProt P51665)
T3 sequence (whole entry): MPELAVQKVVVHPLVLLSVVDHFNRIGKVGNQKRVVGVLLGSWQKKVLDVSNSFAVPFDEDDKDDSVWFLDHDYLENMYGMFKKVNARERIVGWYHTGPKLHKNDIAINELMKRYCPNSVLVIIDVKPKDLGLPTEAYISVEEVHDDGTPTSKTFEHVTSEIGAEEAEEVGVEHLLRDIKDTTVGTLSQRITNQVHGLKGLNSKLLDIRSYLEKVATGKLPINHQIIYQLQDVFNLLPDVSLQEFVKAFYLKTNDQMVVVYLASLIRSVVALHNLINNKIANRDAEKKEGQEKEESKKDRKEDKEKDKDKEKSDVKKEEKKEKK
Method in brief: as §1

[5] = target: UCHL1 (UniProt P09936)
UCHL1, sequence (P09936 whole entry, looked up): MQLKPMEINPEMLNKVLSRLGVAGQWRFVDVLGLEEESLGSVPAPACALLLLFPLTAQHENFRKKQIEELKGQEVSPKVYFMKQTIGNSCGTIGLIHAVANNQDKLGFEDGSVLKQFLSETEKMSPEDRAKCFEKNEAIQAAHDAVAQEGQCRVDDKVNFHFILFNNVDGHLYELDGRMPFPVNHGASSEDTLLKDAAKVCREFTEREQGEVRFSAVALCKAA
Method in brief: as §1

[6] = target: T4, UCHL3 (UniProt P15374)
T4 sequence (whole entry): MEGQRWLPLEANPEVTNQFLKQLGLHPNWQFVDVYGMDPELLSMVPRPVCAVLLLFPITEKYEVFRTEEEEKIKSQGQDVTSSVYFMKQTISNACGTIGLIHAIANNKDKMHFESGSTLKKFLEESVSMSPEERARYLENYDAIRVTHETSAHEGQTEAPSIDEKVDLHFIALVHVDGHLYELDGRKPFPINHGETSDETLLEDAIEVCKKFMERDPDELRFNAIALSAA
Method in brief: as §1

[7] = target: T5, UCHL5 (UniProt Q9Y5K5)
T5 sequence (whole entry): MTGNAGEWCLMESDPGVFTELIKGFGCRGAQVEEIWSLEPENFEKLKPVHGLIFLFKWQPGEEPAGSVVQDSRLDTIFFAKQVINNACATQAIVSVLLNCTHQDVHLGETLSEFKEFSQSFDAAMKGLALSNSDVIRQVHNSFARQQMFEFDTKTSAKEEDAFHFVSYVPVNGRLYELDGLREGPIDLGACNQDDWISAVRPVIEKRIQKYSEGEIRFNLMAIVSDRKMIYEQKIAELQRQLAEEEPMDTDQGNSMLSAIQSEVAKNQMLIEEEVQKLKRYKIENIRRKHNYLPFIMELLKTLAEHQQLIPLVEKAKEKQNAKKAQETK
Method in brief: as §1

[8] = target: USP10 (UniProt Q14694)
USP10, sequence (Q14694 whole entry): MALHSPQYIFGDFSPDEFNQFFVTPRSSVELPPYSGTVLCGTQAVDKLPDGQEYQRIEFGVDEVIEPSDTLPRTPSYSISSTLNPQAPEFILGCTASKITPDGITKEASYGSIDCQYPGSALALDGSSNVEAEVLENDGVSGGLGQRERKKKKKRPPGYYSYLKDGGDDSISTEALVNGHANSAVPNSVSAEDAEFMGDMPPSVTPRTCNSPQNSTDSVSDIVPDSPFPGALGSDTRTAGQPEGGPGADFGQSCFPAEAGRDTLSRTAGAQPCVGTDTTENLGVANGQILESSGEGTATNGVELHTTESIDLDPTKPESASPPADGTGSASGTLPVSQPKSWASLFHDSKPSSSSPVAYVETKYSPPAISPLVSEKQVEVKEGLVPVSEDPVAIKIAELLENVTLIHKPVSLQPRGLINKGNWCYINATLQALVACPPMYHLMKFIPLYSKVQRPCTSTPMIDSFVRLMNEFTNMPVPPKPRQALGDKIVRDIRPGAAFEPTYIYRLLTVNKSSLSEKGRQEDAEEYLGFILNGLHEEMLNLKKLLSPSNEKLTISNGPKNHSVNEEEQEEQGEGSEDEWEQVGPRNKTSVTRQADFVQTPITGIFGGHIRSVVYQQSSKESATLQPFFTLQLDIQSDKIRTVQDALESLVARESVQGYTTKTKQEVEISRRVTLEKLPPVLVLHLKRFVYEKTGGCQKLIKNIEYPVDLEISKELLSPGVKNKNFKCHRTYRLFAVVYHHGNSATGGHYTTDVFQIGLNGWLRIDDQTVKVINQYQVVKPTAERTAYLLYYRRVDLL
Method in brief: as §1

[9] = target: T6, USP15 (UniProt Q9Y4E8)
T6 sequence (whole entry): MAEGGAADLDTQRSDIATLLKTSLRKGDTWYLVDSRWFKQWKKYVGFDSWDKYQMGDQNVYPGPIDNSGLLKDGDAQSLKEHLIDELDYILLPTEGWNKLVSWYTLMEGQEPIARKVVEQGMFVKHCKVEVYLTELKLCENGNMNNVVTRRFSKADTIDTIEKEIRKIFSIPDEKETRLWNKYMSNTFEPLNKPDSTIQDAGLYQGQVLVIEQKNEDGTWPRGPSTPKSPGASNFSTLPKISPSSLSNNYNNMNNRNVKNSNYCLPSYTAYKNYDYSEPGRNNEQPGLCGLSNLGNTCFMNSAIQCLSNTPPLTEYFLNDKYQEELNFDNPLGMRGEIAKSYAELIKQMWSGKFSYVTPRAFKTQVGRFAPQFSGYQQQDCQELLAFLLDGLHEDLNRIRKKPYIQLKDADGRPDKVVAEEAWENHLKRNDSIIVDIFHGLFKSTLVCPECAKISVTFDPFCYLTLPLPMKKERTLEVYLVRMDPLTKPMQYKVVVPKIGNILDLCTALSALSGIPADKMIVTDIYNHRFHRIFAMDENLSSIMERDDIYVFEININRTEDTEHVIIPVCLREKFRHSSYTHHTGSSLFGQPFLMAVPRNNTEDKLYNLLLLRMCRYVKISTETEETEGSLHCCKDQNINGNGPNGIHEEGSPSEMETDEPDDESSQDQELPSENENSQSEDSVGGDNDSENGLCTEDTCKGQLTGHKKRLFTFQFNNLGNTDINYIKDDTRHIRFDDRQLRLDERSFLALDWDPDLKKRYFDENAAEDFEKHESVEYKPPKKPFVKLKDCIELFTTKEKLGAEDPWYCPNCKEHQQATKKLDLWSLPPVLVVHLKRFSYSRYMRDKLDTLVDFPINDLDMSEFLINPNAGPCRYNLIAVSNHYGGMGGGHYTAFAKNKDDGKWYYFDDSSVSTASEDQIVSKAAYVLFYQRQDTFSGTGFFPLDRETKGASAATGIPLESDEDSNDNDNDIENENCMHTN
Method in brief: as §1

[10] = target: USP16 (UniProt Q9Y5T5)
USP16, sequence (Q9Y5T5 whole entry, looked up): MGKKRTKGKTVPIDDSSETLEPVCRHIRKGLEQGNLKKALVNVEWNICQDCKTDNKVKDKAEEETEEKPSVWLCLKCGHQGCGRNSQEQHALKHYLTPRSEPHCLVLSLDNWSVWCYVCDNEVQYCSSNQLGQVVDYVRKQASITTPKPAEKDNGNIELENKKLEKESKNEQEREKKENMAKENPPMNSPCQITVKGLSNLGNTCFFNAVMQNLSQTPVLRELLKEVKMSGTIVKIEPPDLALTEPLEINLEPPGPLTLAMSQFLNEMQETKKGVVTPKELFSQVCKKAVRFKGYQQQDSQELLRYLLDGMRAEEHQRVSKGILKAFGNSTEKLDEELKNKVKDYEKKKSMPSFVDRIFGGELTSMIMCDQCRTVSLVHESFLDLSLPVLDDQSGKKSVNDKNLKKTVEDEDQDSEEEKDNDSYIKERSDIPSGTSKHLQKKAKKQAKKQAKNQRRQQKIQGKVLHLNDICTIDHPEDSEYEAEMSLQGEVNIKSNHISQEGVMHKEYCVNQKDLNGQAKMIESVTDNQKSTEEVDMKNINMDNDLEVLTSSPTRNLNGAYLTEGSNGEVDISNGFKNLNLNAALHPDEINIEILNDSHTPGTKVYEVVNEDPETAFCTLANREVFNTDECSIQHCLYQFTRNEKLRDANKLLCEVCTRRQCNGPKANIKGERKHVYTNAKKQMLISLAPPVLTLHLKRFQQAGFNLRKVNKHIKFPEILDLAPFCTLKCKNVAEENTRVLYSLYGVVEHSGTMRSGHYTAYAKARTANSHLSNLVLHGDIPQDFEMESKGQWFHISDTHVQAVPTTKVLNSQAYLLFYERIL
Method in brief: as §1

Measured: log2 ratio of Biotin-Ahx-Ub-VS probe labelling

Cc1cccc(NC(=O)[C@@H]2CCCN2C(=O)CCl)n1
active: [5] -1.67
inactive: [1] -0.319 | [2] -0.29 | [3] -0.0295 | [4] -0.254 | [6] -0.737 | [7] -0.436 | [8] -0.09 | [9] -0.215 | [10] -0.0941

Reference: the supplement of paper PMC11732987, “Enantioselective OTUD7B fragment discovery through chemoproteomics screening and high-throughput optimisation” (Communications Chemistry, 2025)
